# Screens from PubChem BioAssay.
# GCN5L2 inh – qHTS Assay for Inhibitors of GCN5L2 | actives 0.21% (n = 390,000) | AID 504327, 2011 | GCN5L2 HAT assay, ThioGlo1 CoA-SH fluorescence | Potency, µM (series often up to 58.9 µM), inactives show at the highest dose activity change, negative = inhibition, most hits filed as inhibitors | Histone acetyltransferase KAT2A (Homo sapiens), Q92830
#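 GCN5L2 (20nM final) in 50mM HEPES, 0.1mM EDTA pH 7.5, 0.01% Tween-20 was preincubated 15 min at room temperature with compound, then given ThioGlo1 (50uM), H3(1-25) peptide (75uM) and acetyl-CoA (70uM); CoA-thiol fluorescence (Ex340/Em540) was read at 0 and 20 min.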
# TDP1 inh – qHTS Assay for Inhibitors of Tyrosyl-DNA Phosphodiesterase (TDP1); Tyrosyl-DNA phosphodiesterase 1 (Homo sapiens), Q9NUW8; actives 0.28% (n = 350,000); Potency, µM (top dose mostly 130 µM), inactives show at the top dose activity change, negative = inhibition, actives largely listed as inhibitors; recombinant TDP1, AlphaScreen DNA substrate cleavage; also: nearly all actives have a fitted effect of over 40% in size
# Target sequence (Q9NUW8 whole entry, looked up): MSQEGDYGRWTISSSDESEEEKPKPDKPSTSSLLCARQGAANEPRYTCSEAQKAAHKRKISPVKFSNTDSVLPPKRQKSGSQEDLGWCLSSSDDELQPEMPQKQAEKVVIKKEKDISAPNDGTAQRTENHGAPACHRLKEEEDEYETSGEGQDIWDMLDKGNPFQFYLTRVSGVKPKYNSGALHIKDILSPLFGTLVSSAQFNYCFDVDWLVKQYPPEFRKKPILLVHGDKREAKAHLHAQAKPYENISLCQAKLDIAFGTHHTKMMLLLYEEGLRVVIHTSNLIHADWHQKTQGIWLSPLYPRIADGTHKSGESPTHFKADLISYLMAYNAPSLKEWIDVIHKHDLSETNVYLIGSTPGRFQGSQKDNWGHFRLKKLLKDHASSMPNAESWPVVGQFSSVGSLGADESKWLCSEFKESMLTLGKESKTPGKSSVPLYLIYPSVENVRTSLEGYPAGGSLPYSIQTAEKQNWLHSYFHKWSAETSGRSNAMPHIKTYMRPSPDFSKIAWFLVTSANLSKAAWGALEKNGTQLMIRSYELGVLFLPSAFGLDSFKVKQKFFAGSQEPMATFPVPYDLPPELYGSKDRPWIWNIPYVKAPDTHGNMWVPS
#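 Here, a 5' biotin and 3' phosphotyrosine-FITC DNA oligonucleotide reports Tdp1 activity: intact substrate bridges AlphaScreen beads, while cleavage leaves a 3' phosphate and drops signal. All incubations at room temperature.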
# TDP1 cell noCPT – qHTS for Inhibitors of human tyrosyl-DNA phosphodiesterase 1 (TDP1): qHTS in cells in absence of CPT | DT40 Tdp1-/- hTDP1 cells, no CPT, ATP luminescence, 48 h | Potency, µM (titrated, usually from 46.2 µM), without a hit: top-dose activity change, negative = growth inhibition, most hits filed as inhibitors | actives 15% (n = 420,000) | AID 686978, 2013; also: nearly all actives have a fitted effect of over 55% in size
#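 Cells were dispensed at 400 per well, compounds added by pin tool, plates incubated ≥48 hr at 37 °C, then CellTiter-Glo added for 30 min at room temperature before luminescence reading. Line: DT40 Tdp1-/- complemented with hTDP1; camptothecin omitted.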
# TDP1 cell CPT – qHTS for Inhibitors of human tyrosyl-DNA phosphodiesterase 1 (TDP1): qHTS in cells in presence of CPT. chicken DT40 Tdp1-/-;hTDP1 cells + 20 nM CPT, ATP luminescence, 48 h. Potency, µM (titrated, usually from 46.2 µM), for the others: at the top dose activity change, negative = growth inhibition, actives largely listed as inhibitors. actives 12% (n = 420,000). AID 686979, 2013; also: nearly all actives have a fitted effect of over 55% in size
#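 Chicken DT40 Tdp1-/- cells complemented with human TDP1, 400 cells/well, exposed to compounds plus 20 nM camptothecin for at least 48 h at 37 C; viability read as ATP content by CellTiter-Glo luminescence.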
# PLK1 PBD block – qHTS for Inhibitors of PLK1-PDB (polo-like kinase 1 - polo-box domain): Primary Screen; Potency, µM, for inactives: max response, negative = inhibition, usual class: inhibitors; actives 2.8% (n = 360,000); Serine/threonine-protein kinase PLK1 (Homo sapiens), P53350; Plk1 PBD binding of FITC phosphopeptide, fluorescence polarization; also: series mostly up to about 57 µM; nearly all actives have a fitted effect of over 65% in size
# VDR inhibitor – Inhibitors of the vitamin D receptor (VDR): qHTS; actives 0.93% (n = 400,000); Potency, µM, for the others: max response, negative = inhibition, most hits filed as inhibitors; VDR-SRC2-3 peptide fluorescence polarization, 2 h; Vitamin D3 receptor (Homo sapiens), P11473
#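 Fluorescence polarization assay measuring small-molecule disruption of VDR binding to the coregulator peptide SRC2-3. Compounds were pin-transferred (23 nl) into the reagent mix and incubated 2 h at room temperature before reading.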
# Starred values were filed as active, the others as inactive; ? = inconclusive; nt = no result given. In the library only some 18% were active in any assay of this set; here they are far more common. Calls follow the shape of the dose curve; as a rule, active = well fitted curve in the direction sought with a large enough effect; inconclusive = small, poorly fitted or top-dose-only effect, or another doubt; inactive = no such curve, though single readings can be large; an effect the other way counts as inactive or inconclusive. % is scaled to controls: 0 for no effect and ±100 for the full control effect; potency is read from the fitted curve at half-maximal effect.
SMILES,GCN5L2 inh,TDP1 inh,TDP1 cell noCPT,TDP1 cell CPT,PLK1 PBD block,VDR inhibitor
CC1(C)NC(=O)N(CC(=O)Nc2cc(S(=O)(=O)N3CCOCC3)ccc2N2CCOCC2)C1=O,0%,-5%,nt,nt,nt,nt
CC(Nc1nc(-c2ccc(F)cc2)cs1)c1nc2cc(C(F)(F)F)ccc2n1CCCO (centres undefined),nt,nt,16µM*,?,-10%,2%
Cc1cccc(NC(=O)Cn2c(SCC(=O)NCc3ccccc3)nc3ccccc32)c1C,0%,6%,-25%,-14%,nt,-6%
O=C(CSc1ccc(-c2ccccn2)nn1)Nc1ccc(F)c(F)c1,-25%,2%,21µM*,21µM*,1%,-14%
COCCCn1c(=O)c2sccc2n(Cc2cccc(F)c2)c1=O,?,nt,-15%,-20%,-8%,-9%
C=C(C)C(=O)Nc1cccc(C2=NOC3(C2)C[C@@H](C(N)=O)N(C(=O)c2ccc(Cl)cc2)C3)c1 (some centres undefined),4%,13µM*,-6%,6%,24µM*,-7%
COc1ccc(-c2cc(-c3nc4ccccn4c3NCc3ccccc3)ccc2OC)cc1,-28%,6%,?,?,-9%,-17%
CCOc1nc(C#N)nc(N2CCOCC2)n1,nt,1%,11µM*,?,nt,-24%
c1ccc(N2CCN(c3ncnc4scc(-c5cccs5)c34)CC2)cc1,-1%,3%,?,?,0%,-2%
CCCN(C(=O)c1cc2ccc3cccnc3c2[nH]1)c1ccc(F)cc1,-14%,-1%,-25%,-14%,nt,7%
CCOC(=O)Cc1c(-c2cccc(Br)c2)nc2c3ccccc3ccn12,nt,nt,18µM*,?,-8%,nt
N#Cc1ccccc1NC(=O)C(=O)NCC(c1cccnc1)N1CCc2ccccc2C1 (centres undefined),3%,4%,?,?,nt,7%
CC(C)C[C@H]1CN(CCCC[C@@H]2CNC(=O)C(=O)N2Cc2ccccc2)C(=O)C(=O)N1CCc1ccc(O)cc1,nt,nt,1%,2%,5%,nt
CCN(CC)S(=O)(=O)c1ccc(NC(=O)[C@H](CSCc2ccccc2)N2Cc3ccccc3C2=O)cc1,-6%,2%,?,21µM*,nt,-10%
O=C(CSc1nc(Cc2ccccc2)nc2ccccc12)c1ccc2c(c1)OCCO2,-23%,-3%,23µM*,16µM*,-8%,2%
COc1ccc(OC)c(Nc2nc(-c3ccncc3)nc3ccccc23)c1,-9%,nt,7.3µM*,18µM*,-3%,-2%
CCNc1nc(C#N)nc(NCC)n1,nt,-3%,-18%,6%,nt,-17%
CN1CCN(C(=O)CSc2nc(-c3cccs3)cc(-c3cccs3)c2C#N)CC1,-17%,4%,18µM*,?,-11%,-7%
Cc1oc2ccc(O)c(CN3CCCC3)c2c1C(=O)Nc1ccc(C(C)C)cc1,3%,2%,23µM*,23µM*,nt,2%
CNC(=S)N/N=C/c1cn(CCOc2ccccc2OC)c2ccccc12,-7%,8%,6.5µM*,3.7µM*,-4%,-19%
